This is a sample that favours compounds with a hit; in the whole collection about 3.3% have one here.
Pol III holo inh = qHTS Assay for Inhibitors of DNA Polymerase III Holoenzyme System | reconstituted DNA polymerase III holoenzyme replication, biochemical | Potency, µM (titrated, usually from 57.1 µM), for inactives: at the top dose activity change, negative = inhibition | actives 0.25% (n = 71,000) | AID 603, 2007; further: potency means the concentration at half of the fitted maximal effect; on the % scale 0 is the no-effect control and ±100 the full control effect
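Reconstituted *E. coli* holoenzyme (0.35 nM Pol III, 1 nM beta, 154 nM SSB, 2 nM primase) was preincubated with compound for 15 min at RT. Synthesis on 1.4 nM ssM13Gori ran 35 min, then was stopped with PicoGreen/EDTA and read as dsDNA fluorescence.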
Tau fil binding = qHTS Assay for Tau Filament Binding; actives 2% (n = 71,000); Potency, µM (highest dose often 57.1 µM), for inactives: at the highest dose activity change, negative = inhibition; AID 596, 2007; recombinant tau filaments, thioflavin S fluorescence, 15 h; filaments grown with octadecylsulfate alongside compound;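 further: potency means the concentration at half of the fitted maximal effect; on the % scale 0 is the no-effect control and ±100 the full control effect; actives lower thioflavin S fluorescence by blocking filaments or displacing dye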
Target sequence (P10636 whole entry, looked up): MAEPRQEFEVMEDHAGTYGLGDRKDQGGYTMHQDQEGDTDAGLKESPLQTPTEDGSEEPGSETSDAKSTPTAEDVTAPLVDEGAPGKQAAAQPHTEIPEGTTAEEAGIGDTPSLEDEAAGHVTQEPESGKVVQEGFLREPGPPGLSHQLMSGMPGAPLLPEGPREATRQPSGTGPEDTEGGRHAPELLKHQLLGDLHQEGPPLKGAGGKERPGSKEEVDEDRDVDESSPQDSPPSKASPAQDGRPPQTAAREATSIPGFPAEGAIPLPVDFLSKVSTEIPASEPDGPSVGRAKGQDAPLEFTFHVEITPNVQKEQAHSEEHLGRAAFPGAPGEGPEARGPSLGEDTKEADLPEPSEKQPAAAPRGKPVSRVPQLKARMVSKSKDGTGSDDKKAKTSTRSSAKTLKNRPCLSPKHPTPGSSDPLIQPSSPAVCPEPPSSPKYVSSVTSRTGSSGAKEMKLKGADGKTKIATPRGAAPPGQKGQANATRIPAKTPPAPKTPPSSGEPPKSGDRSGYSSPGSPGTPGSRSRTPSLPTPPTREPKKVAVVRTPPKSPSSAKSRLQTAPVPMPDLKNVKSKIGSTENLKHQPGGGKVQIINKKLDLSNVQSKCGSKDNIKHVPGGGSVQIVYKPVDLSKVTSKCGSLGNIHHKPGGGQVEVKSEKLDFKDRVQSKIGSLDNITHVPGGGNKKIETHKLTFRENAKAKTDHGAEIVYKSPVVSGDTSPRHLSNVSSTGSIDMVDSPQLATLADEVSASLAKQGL
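Assay mix: 1 uM His-tagged tau, 30 uM sodium octadecylsulfate, thioflavine S dye in HEPES/NaCl/DTT buffer. Compound is added prior to the inducer. Fluorescence after 15 h at 37 C.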
ALOX15 inhib = qHTS Assay for Inhibitors of 15-hLO (15-human lipoxygenase) | purified 15hLO-1, xylenol orange hydroperoxide absorbance | AID 887, 2007 | actives 1.4% (n = 74,000) | Potency, µM (series often up to 57.1 µM), for inactives: at the highest dose activity change, negative = inhibition, actives largely listed as inhibitors; further: potency means the concentration at half of the fitted maximal effect; on the % scale 0 is the no-effect control and ±100 the full control effect; nearly all actives have a fitted effect of over 55% in size
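Compounds were preincubated 15 min at room temperature with 40 nM purified human enzyme (25 mM Hepes pH 7.5, 0.01% Triton X-100); 50 uM arachidonic acid reacted 6 min. Fe-xylenol orange detection, 30 min, absorbance ratio 573/405 nm.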
BRCT inh red = qHTS Assay for Inhibitors of BRCT-Phosphoprotein Interaction (Red Fluorophore) | BRCT-phosphopeptide binding, red fluorescence polarization | Potency, µM (series often up to 76.9 µM), without a hit: top-dose activity change, negative = inhibition, usual class: inhibitors | actives 0.03% (n = 75,000) | Breast cancer type 1 susceptibility protein (Homo sapiens), P38398 | AID 892, 2007; further: on the % scale 0 is the no-effect control and ±100 the full control effect
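Fluorescence polarization: 100 nM His-tagged BRCA1 BRCT with 100 nM TAMRA-labelled phospho-BACH1 decapeptide, phosphate buffer pH 7.3 with 150 mM NaCl, DTT, 0.01% Tween 20; 12 min RT. Binding inhibition seen as FP decrease.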
BRCT PPI green = qHTS Assay for Inhibitors of BRCT-Phosphoprotein Interaction (Green Fluorophore); BRCA1 BRCT-phosphopeptide binding, green fluorescence polarization; Potency, µM (highest dose often 76.9 µM), for inactives: at the top dose activity change, negative = inhibition, hits mostly inhibitors; actives 0.05% (n = 75,000); AID 875, 2007;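 further: potency means the concentration at half of the fitted maximal effect; plate controls were peptide without protein for full effect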
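Fluorescence polarization: His-tagged BRCT (~35 kDa BRCA1 C-terminus, 250 nM) bound to 100 nM fluorescein-labeled phosphorylated 10-aa BACH1 peptide, pH 7.3 phosphate buffer with DTT and Tween 20. Compounds incubated 12 min at room temperature; inhibition read as lowered polarization.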
TsaE inh = qHTS Assay for Inhibitors of YjeE; purified YjeE enzyme, qHTS inhibition assay; Potency, µM; actives 0.05% (n = 71,000)
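Purified YjeE (10 uM) with BODIPY Texas Red-labeled ADP probe (2 uM); compounds pin-transferred, 15 min at room temperature. Binding inhibition read as decreased fluorescence polarization; ADP titration as control.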
Numbers without * were called inactive; i = inactive; ? = inconclusive; . = no result shown; [ ] = dose if it differs, or a comment. The call rests on the fitted dose curve; in most records, active means well fitted curve in the direction sought with a large enough effect; inconclusive means small, poorly fitted or top-dose-only effect, or another doubt; inactive means no such curve, though single readings can be large; an effect the other way counts as inactive or inconclusive.

SMILES | Pol III holo inh | Tau fil binding | ALOX15 inhib | BRCT inh red | BRCT PPI green | TsaE inh
CCCN1CCN(CCCNC(=O)c2cc3c(=O)n(C)c4ccccc4c3n2C)CC1 | -11% | 127% | -3% | -2% | 1% | i
COc1ccc(COC(=O)N/N=C2/C[C@@H](O)[C@@H](O)[C@@H]3[C@@H]4C(=O)N(C[C@@H]5CCCO5)C(=O)[C@H]4CC[C@@H]23)cc1 | . | . | 3%[11.4 µM] | 0%[15.4 µM] | -2%[15.4 µM] | .
C=C1CCO[C@@]2([C@H](O)[C@@](C)(O)CO)NC(=O)[C@]1(O)NC2=O | -6%[11.4 µM] | -4%[11.4 µM] | 4%[11.4 µM] | -3%[15.4 µM] | -1%[15.4 µM] | i
COc1cc2c(cc1OC)-c1nnc(-c3cccs3)n1C(C)(C)C2 | -3% | 22% | -7% | 0% | 0% | i
COc1ccc2c(=O)c3c(=O)n(Cc4ccco4)c(C(C)C)nc3oc2c1 | 2% | -26% | -5% | 0% | 2% | i
CC(C)=CCC[C@](C)(O)C1CC=C(C)CC1 (stereo partly specified) | . | . | 13µM* | 1% | 1%[3.08 µM] | .
COc1cccc2c1C(=O)c1c(O)c3c(c(O)c1C2=O)C[C@](O)(C(=O)CO)C[C@H]3O[C@@H]1C[C@H](N)[C@H](O)[C@H](C)O1 | 0.79µM* | 5µM* | 12%[25.6 µM] | ? | 12%[34.4 µM] | i
COc1ccc2nc3c(nc2c1)C(=O)c1ccccc1-3 | . | . | -6% | 2% | 0% | .
C[C@H](N)C1CCC(C(=O)Nc2ccncc2)CC1 (stereo partly specified) | -7% | -2% | -2% | -2% | -2% | i
CCC(C)C1NC(=O)C(CCNCS(=O)(=O)O)NC(=O)C(NC(=O)C(CCNCS(=O)(=O)O)NC(=O)C(NC(=O)C(CCNCS(=O)(=O)O)NC(=O)CCCCC(C)C)C(C)O)CCNC(=O)C(C(C)O)NC(=O)C(CCNCS(=O)(=O)O)NC(=O)C(CCNCS(=O)(=O)O)NC(=O)C(C(C)CC)NC1=O (stereo unspecified) | . | . | 3.2µM* | 3% | 0%[3.08 µM] | .
CO/N=C1/[C@H]2O[C@@H]2[C@@H](O)[C@H]2[C@H]1CCn1c(=O)n(-c3ccccc3)c(=O)n12 | . | . | -17%[11.4 µM] | 2%[15.4 µM] | -1%[15.4 µM] | .
O=c1c(-c2ccccc2)nc2cncnc2n1Cc1ccccc1 | -6% | 20µM* | -2% | -2% | 2% | i
O=C(c1cnccn1)N1CCc2ccccc21 | ? | -7% | 16µM* | -1% | -1% | i
COc1ccc(-c2noc(C)c2-c2ccc3ccccc3n2)c(O)c1 | -2% | 16µM* | 16µM* | 1% | -2% | i
CCN(CC)c1ccc(C(=S)N2CCN(c3ccccc3)CC2)cc1 | ? | 5µM* | -20% | 0% | -2% | i
CCC(=O)Nc1ccc2nc(C)n(CC(=O)Nc3ccccc3)c(=O)c2c1 | -7% | 13µM* | 2% | 0% | 0% | i
CCOc1cccc(=O)c2c(C)n(Cc3ccco3)c(C)c12 | -3% | 4µM* | -25% | 0% | 35% | i
Cn1c(NC(=O)c2ccccc2Br)cc(=O)n(C)c1=O | 3% | -10% | 25µM* | ? | 2.5µM* | i
CCOC(=O)CCCCC1=CC2=CC(=O)C(C)(O)C(=O)C2=CO1 (stereo unspecified) | . | . | -4%[11.4 µM] | 0%[15.4 µM] | 0%[15.4 µM] | .
CC(C)C[C@@H](CC(=O)N[C@H](CC(=O)N[C@@H]1CCCC[C@H]1C(=O)N[C@H](CC(=O)N[C@@H](CCC(=O)O)CC(=O)O)Cc1c[nH]c2ccccc12)C(C)C)NC(=O)[C@@H]1CNCC[C@H]1N | -6% | -6% | . | . | . | i
COc1ccc(-n2nc3cc(C)c(N)c(Br)c3n2)cc1 | -10% | 20µM* | 16µM* | -1% | 1% | i
COc1ccccc1N1CCN(CCn2c(=O)[nH]c3c([nH]c4ccccc43)c2=O)CC1 | -5% | 40µM* | ? | 2% | -1% | i
C=CCC1C=CC(OC(=O)OCC)C(COC(=O)OCC)O1 (stereo unspecified) | . | . | 11%[11.4 µM] | -1%[15.4 µM] | -2%[15.4 µM] | .
COCCNC(=O)C1(C)C=CCN1C(C)=O (stereo unspecified) | -4% | 15% | -1% | -1% | -2% | i
O=c1c(-c2ccc(O)cc2)coc2c(C3OC(CO)C(O)C(O)C3O)c(O)ccc12 (stereo unspecified) | . | . | -3% | -1% | -4%[3.08 µM] | .
